# “And” between values parts separate entries of the source, which are not always exact repeats. Equal entries are not always repeated. Inconclusive results are not listed. A call without a number means that no potency is given here. The source made the active and inactive calls. Unless noted, calls come from the whole dose curve.
# Experiments:
# [1] = Nuclear factor erythroid 2-related factor 2/antioxidant responsive element (Nrf2/ARE) small molecule agonists: qHTS cell viability counter screen in human keratinocytes (AID 1919968; active = well fitted curve in the direction sought with a large enough effect in the repeat runs; an effect the other way counts as inactive or inconclusive; note: nearly all actives have a fitted effect of over 55% in size)
# Summary of the method: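 Parallel cytotoxicity read: KeratinoSens HaCaT cells, compound treatment 23 h, viability by CellTiter-Fluor fluorescence 1 h post-reagent.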
# [2] = biological target: KiSS-1 receptor (Homo sapiens) (UniProt Q969F8); assay: Human kisspeptin (KISS1R) small molecule agonists, calcium flux assay in KISS1R-HEK293 cells (AID 1920064; active = well fitted curve in the direction sought with a large enough effect in the repeat runs; an effect the other way counts as inactive or inconclusive)
# Summary of the method: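 Triplicate 15-concentration series were applied to dye-loaded human KISS1R HEK293 cells, and agonist-evoked calcium fluorescence was captured for 3 min.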
# [3] = G protein-coupled receptor (GPCR) small molecule agonists, calcium flux assay: HEK293 wild type cell line counter screen (AID 1920065)
# Summary of the method: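 Non-specific calcium responders were flagged by adding DMSO-dissolved compounds to dye-loaded cells and reading 480/540 nm fluorescence each second for 3 min; ATP served as positive control.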
# [4] = p53 small molecule agonists, cell-based qHTS assay with human liver microsomes (AID 1963577)
# Summary of the method: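 Compounds act here after metabolic activation: human liver microsomes and NADPH, both at 0.5 mg/mL final, were co-added to p53RE-bla cells. Incubation ran 16 h at 37 C, followed by LiveBLAzer detection.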
# [5] = p53 small molecule agonists, cell-based qHTS assay with rat liver microsomes (AID 1963578)
# Summary of the method: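 Read-out is beta-lactamase reporter fluorescence (LiveBLAzer, 2 h, room temperature, dark) in p53RE-bla cells treated 16 h at 37 C with compound, rat liver microsomes and NADPH, both 0.5 mg/mL final.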
# [6] = p53 small molecule agonists, cell-based qHTS assay: qHTS cell viability counter screen (AID 1963581); note: nearly all actives have a fitted effect of over 45% in size
# Summary of the method: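 Multiplexed with the reporter read, a CellTiter-Glo step (30 min, room temperature) gauges ATP-based viability of HCT-116 p53RE-bla cells after 16 h compound incubation at 37 C.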
# [7] = p53 small molecule agonists, cell-based qHTS assay (AID 1963582; active = well fitted activation curve with a large enough effect in the signal ratio in the repeat runs, not every such curve was filed as active; the % refers to the signal ratio)
# Summary of the method: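 Beta-lactamase reporter cells (p53RE-bla) treated with compounds for 16 h at 37 C; FRET substrate, 2 h, room temperature; fluorescence intensity.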
# [8] = cAMP Responsive Elements (CRE) small molecule agonists, cell-based qHTS assay (AID 1963590)
# Summary of the method: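 Quantitative HTS for CRE agonists: HEK 293T CRE-bla cells, overnight plating, 3 h compound incubation at 37 C/5% CO2, then 2 h room-temperature LiveBLAzer B/G FRET substrate loading.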
# [9] = biological target: Beta-2 adrenergic receptor (Homo sapiens) (UniProt P07550); assay: Adrenergic beta2 receptor (ADRB2) small molecule antagonists, cell-based qHTS assay (AID 1963592); note: series mostly up to about 92 µM; nearly all actives have a fitted effect of over 50% in size
# Summary of the method: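 Assay format: CHO-ADRB2 cells, 18-20hr seeding at 37C/5% CO2, then compound plus 1nM isoproterenol agonist mix for 0.5hr RT. Homogeneous time-resolved fluorescence cAMP detection after 1hr, expressed as 665/615 nm ratio.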
# [10] = biological target: Beta-2 adrenergic receptor (Homo sapiens) (UniProt P07550); assay: Adrenergic beta2 receptor (ADRB2) small molecule agonists, cell-based qHTS assay (AID 1963593);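 note: CHO cells stably overexpressing human ADRB2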
# Summary of the method: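 CHO cells stably over-expressing ADRB2 were plated overnight at 37C, then dosed with compounds plus a stimulation mix containing 100uM IBMX and 25uM Ro-20-1724 for 0.5hr at room temperature. cAMP was measured by HTRF competition, 1hr.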
# [11] = biological target: D(2) dopamine receptor (Homo sapiens) (UniProt P14416); assay: Dopamine D2 receptor (DRD2) small molecule agonists, cell-based qHTS assay (AID 1963594); note: nearly all actives have a fitted effect of over 35% in size
# Summary of the method: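 HEK293 cells stably expressing DRD2 were cultured 24 h at 37 C, then given Ro20-1724 (0.1 mM final) and compounds for 10 min at room temperature. NKH477 (200nM) was then added for 30 min. cAMP was read by HTRF.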
# [12] = biological target: D(2) dopamine receptor (Homo sapiens) (UniProt P14416); assay: Dopamine D2 receptor (DRD2) small molecule antagonists, cell-based qHTS assay (AID 1963595; active = well fitted inhibition curve with a large enough effect in the signal ratio in the repeat runs, with a control signal flat; the % refers to the signal ratio; note: potency is the fitted concentration of half-maximal effect)
# Summary of the method: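 Cells were plated and grown for 24 h at 37 °C. Ro20-1724 (0.1 mM final) went in first, then compound for 10 min. NKH477 (200 nM) with quinpirole (12 nM) followed for 30 min at RT, then HTRF detection reagents for 1 h.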
# [13] = biological target: Gonadotropin-releasing hormone receptor (Homo sapiens) (UniProt P30968); assay: Human gonadotropin-releasing hormone receptor (GnRHR) small molecule agonists, calcium flux assay in GnRHR-HEK293 cells (AID 1920063); note: nearly all actives have a fitted effect of over 35% in size
# Summary of the method: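 Calcium flux, agonist mode, human GnRHR stably integrated in HEK293; dye 1 h at 37 C before compound; Ex/Em=480/540 kinetic read, 3 min; 15 concentrations, triplicate.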
# [14] = p53 small molecule agonists, cell-based qHTS assay with human liver microsomes: qHTS cell viability counter screen (AID 1963579); note: nearly all actives have a fitted effect of over 45% in size
# Summary of the method: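 Cells carrying the p53 response-element beta-lactamase reporter are treated for 16 h at 37 C with test compounds in the presence of human liver microsomes and NADPH (both 0.5 mg/mL final); ATP-based CellTiter-Glo luminescence then reports viability.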
# [15] = p53 small molecule agonists, cell-based qHTS assay with rat liver microsomes: qHTS cell viability counter screen (AID 1963580); note: nearly all actives have a fitted effect of over 45% in size
# Summary of the method: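 Counter screen for cytotoxicity under metabolic activation: rat liver microsomes and NADPH, 0.5 mg/mL final each, added with compounds to p53RE-bla HCT-116 cells; 16 h at 37 C, then ATP luminescence read.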
# [16] = biological target: 5-hydroxytryptamine receptor 2A (Homo sapiens) (UniProt P28223); assay: 5-hydroxytryptamine receptor 2A (HTR2A) small molecule antagonists, cell-based qHTS assay (AID 1963586); note: nearly all actives have a fitted effect of over 45% in size
# Summary of the method: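 CHO cells stably expressing human HTR2A were plated for 18 h at 37 C, then loaded with calcium dye for 1 h. Compounds were preincubated 5 min at room temperature before DOI (4 nM solution) was added. Kinetic fluorescence was read for 3 min.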
# [17] = biological target: 5-hydroxytryptamine receptor 2A (Homo sapiens) (UniProt P28223); assay: 5-hydroxytryptamine receptor 2A (HTR2A) small molecule agonists, cell-based qHTS assay (AID 1963587); note: nearly all actives have a fitted effect of over 30% in size
# Summary of the method: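 HTR2A-CHO cells, plated 18 h at 37 C/5% CO2, dye-loaded 1 h at 37 C; compounds in DMSO added by pin tool (agonist mode). Intracellular calcium flux read as kinetic fluorescence on FDSS over 2 min at 1 s intervals.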
# [18] = biological target: Muscarinic acetylcholine receptor M1 (Homo sapiens) (UniProt P11229); assay: Cholinergic receptor muscarinic 1 (CHRM1) small molecule antagonists, cell-based qHTS assay (AID 1963588); note: nearly all actives have a fitted effect of over 40% in size
# Summary of the method: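 Compounds were tested at 15 concentrations in three independent runs. Dye-loaded CHRM1-CHO cells were exposed 5 min at room temperature before stimulation by acetylcholine added at 50nM. Intracellular calcium was read kinetically on FDSS for 3 min.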
# [19] = biological target: Muscarinic acetylcholine receptor M1 (Homo sapiens) (UniProt P11229); assay: Cholinergic receptor muscarinic 1 (CHRM1) small molecule agonists, cell-based qHTS assay (AID 1963589); note: nearly all actives have a fitted effect of over 35% in size
# Summary of the method: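 qHTS, 15-point titration, 3 independent runs: compounds pin-transferred onto dye-loaded CHRM1-CHO cells (human M1), calcium fluorescence followed every second to detect agonism.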
# [20] = cAMP Responsive Elements (CRE) small molecule antagonists, cell-based qHTS assay (AID 1963591; active = well fitted inhibition curve with a large enough effect in the signal ratio in the repeat runs, not every such curve was filed as active; the % refers to the signal ratio)
# Summary of the method: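 Fluorescence intensity from cleaved LiveBLAzer B/G substrate (2 h, room temperature) quantified CRE-bla activity in HEK 293T cells exposed 3 h to compound with 0.25 uM final NKH477.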
# Sequence of D(2) dopamine receptor (Homo sapiens) (P14416 whole entry, looked up): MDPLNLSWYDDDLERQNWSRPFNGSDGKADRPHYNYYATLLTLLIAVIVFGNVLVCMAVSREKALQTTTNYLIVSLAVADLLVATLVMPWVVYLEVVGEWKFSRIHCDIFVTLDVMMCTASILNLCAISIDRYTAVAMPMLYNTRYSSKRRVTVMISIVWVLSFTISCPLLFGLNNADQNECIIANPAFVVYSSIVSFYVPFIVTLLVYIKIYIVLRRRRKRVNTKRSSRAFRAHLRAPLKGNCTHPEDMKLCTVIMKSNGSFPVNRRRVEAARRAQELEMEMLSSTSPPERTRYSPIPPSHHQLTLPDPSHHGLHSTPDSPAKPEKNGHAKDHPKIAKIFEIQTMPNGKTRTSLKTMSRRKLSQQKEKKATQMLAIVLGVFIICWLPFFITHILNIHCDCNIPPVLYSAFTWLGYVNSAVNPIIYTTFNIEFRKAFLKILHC
# Sequence of Beta-2 adrenergic receptor (Homo sapiens) (P07550 whole entry, looked up): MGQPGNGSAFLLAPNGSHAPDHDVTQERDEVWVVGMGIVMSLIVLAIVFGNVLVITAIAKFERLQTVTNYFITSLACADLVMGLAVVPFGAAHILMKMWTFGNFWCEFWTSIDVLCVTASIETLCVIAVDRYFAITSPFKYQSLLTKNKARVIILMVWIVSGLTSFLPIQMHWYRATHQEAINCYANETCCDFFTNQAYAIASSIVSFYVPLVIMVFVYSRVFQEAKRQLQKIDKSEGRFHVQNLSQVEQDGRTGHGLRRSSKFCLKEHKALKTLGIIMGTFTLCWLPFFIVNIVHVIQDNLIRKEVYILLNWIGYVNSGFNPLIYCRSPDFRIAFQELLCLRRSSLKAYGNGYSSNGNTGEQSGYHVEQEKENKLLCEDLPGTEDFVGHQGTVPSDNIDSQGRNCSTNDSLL
# Sequence of 5-hydroxytryptamine receptor 2A (Homo sapiens) (P28223 whole entry, looked up): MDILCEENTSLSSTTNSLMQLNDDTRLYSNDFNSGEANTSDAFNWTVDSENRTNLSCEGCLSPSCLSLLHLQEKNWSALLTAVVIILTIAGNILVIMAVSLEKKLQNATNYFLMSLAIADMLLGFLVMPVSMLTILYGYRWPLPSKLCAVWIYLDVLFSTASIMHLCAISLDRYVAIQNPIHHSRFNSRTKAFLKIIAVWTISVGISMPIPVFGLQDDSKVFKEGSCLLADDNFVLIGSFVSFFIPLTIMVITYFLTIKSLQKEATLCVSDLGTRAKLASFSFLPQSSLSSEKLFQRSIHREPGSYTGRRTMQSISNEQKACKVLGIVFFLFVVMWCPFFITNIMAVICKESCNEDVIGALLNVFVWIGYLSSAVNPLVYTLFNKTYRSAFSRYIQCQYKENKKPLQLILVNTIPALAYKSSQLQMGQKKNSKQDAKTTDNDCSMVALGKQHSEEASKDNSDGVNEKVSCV
# Sequence of Gonadotropin-releasing hormone receptor (Homo sapiens) (P30968 whole entry, looked up): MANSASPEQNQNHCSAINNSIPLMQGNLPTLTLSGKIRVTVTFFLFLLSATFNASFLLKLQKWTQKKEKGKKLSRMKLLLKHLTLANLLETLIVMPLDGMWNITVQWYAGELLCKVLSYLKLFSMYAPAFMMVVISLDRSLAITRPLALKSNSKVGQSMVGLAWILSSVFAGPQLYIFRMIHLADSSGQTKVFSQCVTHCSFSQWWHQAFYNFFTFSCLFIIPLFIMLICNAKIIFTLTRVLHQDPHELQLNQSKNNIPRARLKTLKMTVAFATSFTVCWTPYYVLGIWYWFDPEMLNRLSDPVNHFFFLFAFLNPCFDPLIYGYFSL
# Sequence of Muscarinic acetylcholine receptor M1 (Homo sapiens) (P11229 whole entry, looked up): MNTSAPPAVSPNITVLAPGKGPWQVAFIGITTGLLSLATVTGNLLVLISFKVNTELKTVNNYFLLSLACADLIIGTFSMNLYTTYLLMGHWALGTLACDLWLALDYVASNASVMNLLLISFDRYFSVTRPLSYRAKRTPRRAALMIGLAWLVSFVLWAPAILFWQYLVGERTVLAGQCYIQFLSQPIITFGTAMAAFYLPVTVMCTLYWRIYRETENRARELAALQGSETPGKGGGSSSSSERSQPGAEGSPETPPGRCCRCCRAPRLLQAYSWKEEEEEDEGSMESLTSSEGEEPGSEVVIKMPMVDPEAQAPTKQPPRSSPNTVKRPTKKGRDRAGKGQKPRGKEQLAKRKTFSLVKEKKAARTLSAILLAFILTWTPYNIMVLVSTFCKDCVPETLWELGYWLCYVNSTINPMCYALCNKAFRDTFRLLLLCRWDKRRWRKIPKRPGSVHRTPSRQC
# Sequence of KiSS-1 receptor (Homo sapiens) (Q969F8 whole entry, looked up): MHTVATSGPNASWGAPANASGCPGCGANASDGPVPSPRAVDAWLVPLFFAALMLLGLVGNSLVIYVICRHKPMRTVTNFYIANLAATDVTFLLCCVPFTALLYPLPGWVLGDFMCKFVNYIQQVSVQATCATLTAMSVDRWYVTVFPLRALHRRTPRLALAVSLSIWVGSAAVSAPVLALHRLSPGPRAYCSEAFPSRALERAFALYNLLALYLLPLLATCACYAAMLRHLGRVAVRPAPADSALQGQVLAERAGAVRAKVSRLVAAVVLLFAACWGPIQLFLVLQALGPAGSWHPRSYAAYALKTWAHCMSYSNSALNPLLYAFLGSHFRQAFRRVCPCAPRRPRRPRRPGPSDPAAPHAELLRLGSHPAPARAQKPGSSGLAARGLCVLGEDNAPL
Compound,Potency [1],Potency [2],Potency [3],Potency [4],Potency [5],Potency [6],Potency [7],Potency [8],Potency [9],Potency [10],Potency [11],Potency [12],Potency [13],Potency [14],Potency [15],Potency [16],Potency [17],Potency [18],Potency [19],Potency [20]
C#C[C@]1(O)CC[C@H]2[C@@H]3CCC4=CC(=O)CC[C@@H]4[C@H]3CC[C@@]21CC,inactive,inactive,inactive,inactive,inactive,inactive,inactive,inactive,inactive,inactive,inactive,inactive,–,–,–,–,–,–,–,–
NC(=O)NC1NC(=O)NC1=O (centres undefined),inactive,inactive,inactive,inactive,inactive,inactive,inactive,inactive,inactive,inactive,inactive,inactive,inactive,inactive,inactive,inactive,inactive,inactive,inactive,inactive
Cc1cccc(C)c1,inactive,inactive,inactive,–,–,inactive,–,inactive,inactive,inactive,inactive,inactive,–,inactive,–,inactive,inactive,inactive,inactive,inactive
NC(=O)/N=N/C(N)=O,inactive,inactive,–,inactive,inactive,inactive,inactive,inactive,inactive,inactive,inactive,inactive,–,inactive,–,inactive,inactive,inactive,inactive,inactive
Oc1ccc(O)cc1,inactive,–,inactive,inactive,inactive,inactive,inactive,–,inactive,inactive,inactive,inactive,–,inactive,inactive,–,inactive,inactive,–,inactive
CN(C)Cc1cc(CN(C)C)c(O)c(CN(C)C)c1,inactive,inactive,inactive,inactive,inactive,inactive,inactive,inactive,inactive,–,–,inactive,–,–,inactive,inactive,inactive,inactive,inactive,inactive
CC(C)NCC(O)c1ccc(O)c(O)c1 (centres undefined),inactive,inactive,inactive,–,–,inactive,–,–,–,–,–,303 nM (active) and 969 nM (active) and 596 nM (active),–,inactive,inactive,–,–,–,–,inactive
NC(=O)c1cccnc1,inactive,inactive,–,–,inactive,inactive,inactive,inactive,–,inactive,inactive,inactive,–,inactive,–,–,–,–,–,inactive
CCCCC(CC)C(=O)O (centres undefined),inactive,inactive,inactive,–,–,inactive,–,inactive,inactive,inactive,–,inactive,–,inactive,inactive,inactive,inactive,inactive,inactive,inactive

# — PubChem BioAssay (Tox21)
